Screens: PubChem, PCMD
Only a selection was taken, and hits are over-represented in it overall.
RmlCD inh 1536 – M. tuberculosis RmlC/RmlD coupled enzyme inhibitors, primary screen, biochemical, compound mixtures, 384-well, from 1536-well plates | RmlC+RmlD coupled enzyme assay, percent inhibition; primary screen in compound mixtures | hit rate 0.03% among 160,000 | dTDP-4-dehydrorhamnose reductase (Mycobacterium tuberculosis (strain ATCC 25618 / H37Rv)) … | inhibition, % at 3.6 µM | AID 1533, 2009; in the data active means inhibition mostly above about 34%, no sharp cut-off
Target sequence (P9WH09 whole entry, looked up): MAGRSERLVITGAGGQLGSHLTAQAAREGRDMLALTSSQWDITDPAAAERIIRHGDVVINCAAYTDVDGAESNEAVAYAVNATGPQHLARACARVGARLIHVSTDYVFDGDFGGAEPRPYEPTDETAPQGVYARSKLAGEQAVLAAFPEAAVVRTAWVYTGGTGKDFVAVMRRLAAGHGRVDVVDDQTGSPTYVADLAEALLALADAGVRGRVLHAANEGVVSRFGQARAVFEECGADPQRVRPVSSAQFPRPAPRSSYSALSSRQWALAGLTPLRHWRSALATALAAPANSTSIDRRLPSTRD
Target sequence (P9WH11 whole entry, looked up): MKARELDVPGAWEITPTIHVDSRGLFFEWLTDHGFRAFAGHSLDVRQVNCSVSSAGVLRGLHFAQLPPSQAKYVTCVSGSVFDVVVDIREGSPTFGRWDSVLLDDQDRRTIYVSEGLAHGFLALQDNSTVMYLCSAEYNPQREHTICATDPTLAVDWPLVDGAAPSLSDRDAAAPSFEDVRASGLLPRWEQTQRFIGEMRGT
* = called active by the depositor.

How did COc1cccc2c(=O)cn[nH]c12 do in these assays?
RmlCD inh 1536: -1

Results for COc1ccc(Cc2c(O)nc(SCC(=O)NC34CC5CC(CC(C5)C3)C4)[nH]c2=O)cc1 ?
RmlCD inh 1536: 3

What do the screens show for `Cc1nn(-c2ccccc2)nc1C(N)=O`?
RmlCD inh 1536: -7

What do the screens show for `O=c1oc2c(CN3CCOCC3)c(O)c(Cl)cc2c2c1CCCC2`?
RmlCD inh 1536: 2

How did Cc1ccc2c(c1)c1ncnc(N3CCN(c4ccccc4)CC3)c1n2C do in these assays?
RmlCD inh 1536: 8

Results for O=CN1CCN(c2ncnc3c2nnn3Cc2c(F)cccc2Cl)CC1 ?
RmlCD inh 1536: -6

What do the screens show for `O=C1NC(=Nc2cccc(Cl)c2)SC1Cc1cccc(Cl)c1Cl` (stereo not given)?
RmlCD inh 1536: 8

How did COc1ccc(-c2cc(C(F)(F)F)n3nc(C(=O)N(C)Cc4ccccc4)cc3n2)cc1OC do in these assays?
RmlCD inh 1536: 40*

How did COc1ccc(-c2cc(C(F)(F)F)n3nc(C(=O)N4CCC5(CC4)OCCO5)cc3n2)cc1OC do in these assays?
RmlCD inh 1536: -4

Results for CC(c1ccccc1)N1C(=O)NC(NC(=O)C(C)(C)C)(C(F)(F)F)C1=O (stereo not given) ?
RmlCD inh 1536: -8

Results for COc1ccc(-c2cc3nc4n(c(=O)c3s2)CCC4)cc1 ?
RmlCD inh 1536: 77*

Results for COc1ccc(-c2ncccc2OC(=O)C23CC4CC(CC(C4)C2)C3)cc1OC ?
RmlCD inh 1536: -5

How did COc1ccc(-c2cc3nc4n(c(=O)c3s2)CCCCC4)cc1 do in these assays?
RmlCD inh 1536: -8

How did CCn1c(=O)ccc2cc([N+](=O)[O-])ccc21 do in these assays?
RmlCD inh 1536: 5

How did O=C(Nc1nc2ccccc2s1)c1cc(-c2ccco2)nc2ccccc12 do in these assays?
RmlCD inh 1536: 37*

What do the screens show for `COc1ccc(OC)c2[nH]c(=O)c(CCNC(C)=O)cc12`?
RmlCD inh 1536: -10

What do the screens show for `COc1ccc(-c2cc(C(F)(F)F)n3nc(C(=O)Nc4cc(C)on4)cc3n2)cc1OC`?
RmlCD inh 1536: 10

Results for CN(C)c1c2ccccc2nc2c(F)c(F)c(F)c(F)c12 ?
RmlCD inh 1536: 41*

Results for N#C/C(=C\c1cccnc1)c1nc2ccccc2[nH]1 ?
RmlCD inh 1536: 14

Results for CCc1cccc(C)c1NC(=O)CN1C(=O)NC(Cc2ccccc2)C1=O (stereo not given) ?
RmlCD inh 1536: -9

How did Cc1ccc2c(c1)c1ncnc(N3CCC4(CC3)OCCO4)c1n2C do in these assays?
RmlCD inh 1536: 10

How did Cc1c2ccccc2nc2c(F)c(N(C)C)c(F)c(F)c12 do in these assays?
RmlCD inh 1536: -19

What do the screens show for `O=c1oc2c(CN3CCOCC3)c(O)ccc2c2c1CCCC2`?
RmlCD inh 1536: 44*

Results for COC(=O)c1cc(=O)c2cccc(OC)c2[nH]1 ?
RmlCD inh 1536: 62*

Results for O=C(Nc1nccs1)c1cc(-c2ccco2)nc2ccccc12 ?
RmlCD inh 1536: 8

Results for COc1ccc(CCN(C)C(=O)CSc2nc3ncc(Cl)cc3[nH]2)cc1OC ?
RmlCD inh 1536: 3

Results for CC(C)C(=O)Nc1ccc(-c2nc3ccccc3c(=O)o2)cc1 ?
RmlCD inh 1536: -14

How did COc1ccc(-c2cc3nc(C)n(N)c(=O)c3s2)cc1 do in these assays?
RmlCD inh 1536: 10

What do the screens show for `N#C/C(=C/c1ccncc1)c1nc2ccccc2s1`?
RmlCD inh 1536: -6

How did NC(=O)c1nn(-c2ccccc2)nc1N do in these assays?
RmlCD inh 1536: 79*

What do the screens show for `COc1ccc(-c2ccnc3nc(N4CCN(c5ccccc5)CC4)nn23)cc1`?
RmlCD inh 1536: -2

What do the screens show for `Cc1cc(-c2c(C)[nH]n(-c3ccc(Cl)cc3)c2=O)n[nH]1`?
RmlCD inh 1536: -4

What do the screens show for `N#C/C(=C\c1ccncc1)c1nc2ccccc2[nH]1`?
RmlCD inh 1536: 34*

What do the screens show for `COc1ccc(-c2ccnc3c(C#N)cnn23)cc1`?
RmlCD inh 1536: 44*

What do the screens show for `COc1ccc(C(=O)n2nc(C#N)c(C#N)c2N)cc1`?
RmlCD inh 1536: 1

What do the screens show for `CCOc1cc(C=O)cc(Cl)c1OCC(N)=O`?
RmlCD inh 1536: 7

How did Nc1nn(-c2ccccc2)nc1C(=O)OCc1ccccc1 do in these assays?
RmlCD inh 1536: 9

How did Cc1cccc(NC(=O)CCC(=O)Nc2nnc(C(F)(F)F)s2)c1 do in these assays?
RmlCD inh 1536: 0

Results for O=C(NCCN1C(=O)S/C(=C\c2cccnc2)C1=O)c1cc(S(=O)(=O)N2CCOCC2)ccc1F ?
RmlCD inh 1536: 13

How did N#Cc1cnn2c(-c3ccccc3)ccnc12 do in these assays?
RmlCD inh 1536: 11

Results for Cn1c(=S)ccc2ccccc21 ?
RmlCD inh 1536: 1

Results for c1coc(-c2nn3c(Cn4nnc5ccccc54)nnc3s2)c1 ?
RmlCD inh 1536: -12

How did Cc1ccc2nc(NC(=O)c3cc(-c4ccco4)nc4ccccc34)sc2c1 do in these assays?
RmlCD inh 1536: 5

How did CCC(C)NC(=O)Cc1c(OC)ccc2cc(Br)ccc12 (stereo not given) do in these assays?
RmlCD inh 1536: 9

How did Cc1ccc2c(c1)c1ncnc(N3CCOCC3)c1n2C do in these assays?
RmlCD inh 1536: 96*

How did CN(C)Cc1c(O)ccc2c3c(c(=O)oc12)CCCCC3 do in these assays?
RmlCD inh 1536: 21

How did O=C(N/C(=C/c1cccnc1)C(=O)N1CCOCC1)c1ccccc1F do in these assays?
RmlCD inh 1536: 4

What do the screens show for `Nc1c2ccccc2nc2ccccc12`?
RmlCD inh 1536: -8
